Results from PubChem BioAssay AID1159580 (chemical genetic matrix, 2015).
In all, about 5,500 compounds went through this assay and about 2,000 (36%) were called active. Another 18% or so got no clear call; they are omitted. Rule as the data show it: active = normalized growth mostly below about 0.91 (no sharp cut-off); inconclusive = no clear call, values can overlap the other calls; inactive = mostly above about 0.92. This is one part of the list.

Experiment: chemical genetic growth profiling, strain panel (AID 1159580);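 also: tested at 20 µM; growth read once vehicle control cultures reached saturation at 30 °C; 1 = growth at the plate median or of vehicle wells; lower values mean less growth of the strain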
Conditions: S. cerevisiae deletion strains, growth OD

Measured: normalized growth

CCCCCCCCCCC[C@@H](C[C@H]1OC(=O)[C@H]1CCCCCC)OC(=O)[C@@H](CC(C)C)NC=O
inactive: locus YAL013W, strain DEP1, active compounds read low 1.05 | locus YAL021C, strain ccr4, active compounds read low 1.01 | locus YAL026C, strain drs2, active compounds read low 1.05 | locus YAL030W, strain snc1, active compounds read low 1.03 | locus YBL061C, strain skt5, active compounds read low 1.02 | locus YBR009C, strain hhf1, active compounds read low 1.04 | locus YBR021W, strain FUR4, active compounds read low 1.05 | locus YBR023C, strain chs3, active compounds read low 0.994 | locus YBR171W, strain sec66, active compounds read low 1.06 | locus YBR229C, strain ROT2, active compounds read low 1.02 | locus YBR231C, strain swc5, active compounds read low 0.965 | locus YBR279W, strain paf1, active compounds read low 1 | locus YCL011C, strain gbp2, active compounds read low 1.05 | locus YCL016C, strain dcc1, active compounds read low 1.01 | locus YCL029C, strain bik1, active compounds read low 1.03 | locus YCL061C, strain MRC1, active compounds read low 1.05 | locus YCL069W, strain vba3, active compounds read low 1.05 | locus YCR088W, strain abp1, active compounds read low 1.02 | locus YDL005C, strain med2, active compounds read low 1.03 | locus YDL035C, strain GPR1, active compounds read low 1.05 | locus YDL040C, strain nat1, active compounds read low 1 | locus YDL074C, strain BRE1, active compounds read low 1.05 | locus YDL101C, strain DUN1, active compounds read low 1.02 | locus YDL134C, strain PPH21, active compounds read low 1.02 | locus YDL185W, strain tfp1, active compounds read low 0.992 | locus YDL192W, strain arf1, active compounds read low 1.03 | locus YDR001C, strain nth1, active compounds read low 1.05 | locus YDR069C, strain doa4, active compounds read low 1.02 | locus YDR101C, strain arx1, active compounds read low 1.03 | locus YDR137W, strain rgp1, active compounds read low 0.978 | locus YDR150W, strain NUM1, active compounds read low 1.06 | locus YDR159W, strain sac3, active compounds read low 1.01 | locus YDR162C, strain NBP2, active compounds read low 1.02 | locus YDR195W, strain ref2 1.02 | locus YDR297W, strain sur2, active compounds read low 1.04 | locus YDR318W, strain mcm21, active compounds read low 1.01 | locus YDR334W, strain swr1, active compounds read low 1.03 | locus YDR335W, strain msn5, active compounds read low 1.05 | locus YDR388W, active compounds read low 1.02 | locus YDR392W, strain spt3, active compounds read low 1.1 | locus YDR502C, strain sam2, active compounds read low 1.03 | locus YEL003W, strain gim4, active compounds read low 1.02 | locus YEL037C, strain rad23, active compounds read low 1.06 | locus YEL061C, strain CIN8 (second series), active compounds read low 1.04 | locus YEL061C, strain CIN8, active compounds read low 1.01 | locus YER015W, strain faa2, active compounds read low 1.02 | locus YER016W, strain bim1, active compounds read low 1.01 | locus YER110C, active compounds read low 1.02 | locus YER111C, strain swi4, active compounds read low 1.06 | locus YER155C, strain BEM2 (second series), active compounds read low 1.07 | locus YER155C, strain BEM2, active compounds read low 1.03 | locus YER167W, strain BCK2, active compounds read low 1.02 | locus YFR010W, strain ubp6, active compounds read low 1.05 | locus YGL078C, strain dbp3, active compounds read low 1.03 | locus YGL086W, strain mad1, active compounds read low 1.01 | locus YGL167C, strain pmr1, active compounds read low 0.994 | locus YGL173C, strain kem1, active compounds read low 1.04 | locus YGL227W, strain vid30, active compounds read low 1.02 | locus YGL240W, strain doc1, active compounds read low 1.06 | locus YGL248W, strain PDE1, active compounds read low 1.03 | locus YGL253W, strain hxk2, active compounds read low 1.04 | locus YGR078C, strain PAC10, active compounds read low 1.05 | locus YGR135W, strain pre9, active compounds read low 1.02 | locus YGR252W, strain gcn5, active compounds read low 1.08 | locus YHR013C, strain ard1, active compounds read low 1.03 | locus YHR027C, strain rpn1, active compounds read low 1.05 | locus YHR030C, strain SLT2, active compounds read low 1.04 | locus YHR079C, strain IRE1 (second series), active compounds read low 1 | locus YHR094C, strain hxt1, active compounds read low 1 | locus YHR129C, strain ARP1, active compounds read low 1.04 | locus YHR142W, strain chs7, active compounds read low 1.04 | locus YHR200W, strain rpn10, active compounds read low 1.03 | locus YIL066C, strain RNR3, active compounds read low 1.03 | locus YIL073C, strain SPO22, active compounds read low 1.06 | locus YIL125W, strain kgd1, active compounds read low 1 | locus YIR030C, strain dcg1, active compounds read low 1.03 | locus YJL092W, strain hpr5, active compounds read low 1.04 | locus YJL095W, strain BCK1 (second series), active compounds read low 1.03 | locus YJL095W, strain BCK1, active compounds read low 1.05 | locus YJL115W, strain asf1, active compounds read low 1.06 | locus YJL129C, strain trk1, active compounds read low 1.04 | locus YJL134W, strain LCB3, active compounds read low 1.02 | locus YJL154C, strain vps35, active compounds read low 1.07 | locus YJL164C, strain tpk1, active compounds read low 1.04 | locus YJL166W, strain qcr8, active compounds read low 1.04 | locus YJL168C, strain set2, active compounds read low 1 | locus YJL187C, strain SWE1 (second series), active compounds read low 1.03 | locus YJL187C, strain SWE1, active compounds read low 1.04
